This is a sample that favours compounds with a hit; in the whole collection about 4.1% have one here.
hcDAF-12 act: H. contortus DAF-12 activation, primary screen. HEK293 hcDAF-12 lit1-tk-luc reporter, luminescence; 0% DMSO, 100% Δ7-dafachronic acid. activation, % at 6.8 µM. 370,000 tested, 1.4% active. AID 652067;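 active = activation above the mean of all tested compounds plus 3 SD, cut at about 5.5% in these data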
ssDAF12 agonist: activators of S. stercoralis DAF-12 nuclear receptor. activation, % at 6.8 µM. 370,000 tested, 1% active. HEK293 ssDAF-12/GRIP1 lit1-tk-luc reporter, luminescence; % of 3 µM dafachronic acid response. AID 652126;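 active = activation above the mean over all tested compounds plus 3 SD, cut at about 0.9% in these data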
DAX1 inh-1: NR0B1 (DAX1) inhibition; P51843; HEK293 Gal4-DAX1 luciferase reporter, luminescence; inhibition, % at 6.75 µM; 340,000 tested, 0.99% active;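 active = inhibition above the mean over all tested compounds plus 3 SD, cut at about 4.2% in these data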;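 also: inhibition shows as a rise in luminescence from relieved DAX1 repression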
Target sequence (P51843 207-470 limits assumed): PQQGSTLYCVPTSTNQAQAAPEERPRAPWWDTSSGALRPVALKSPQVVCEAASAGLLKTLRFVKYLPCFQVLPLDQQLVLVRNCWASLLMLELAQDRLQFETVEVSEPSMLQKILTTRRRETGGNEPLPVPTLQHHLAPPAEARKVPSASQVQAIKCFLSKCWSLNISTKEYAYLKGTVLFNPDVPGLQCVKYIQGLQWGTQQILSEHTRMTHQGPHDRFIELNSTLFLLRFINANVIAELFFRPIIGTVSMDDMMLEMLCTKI
DAX1 inh-2: DAX1 (NR0B1) inhibition, primary screen | HEK293T StAR-luciferase reporter, SF-1/DAX-1 repression relief | inhibition, % at 6.8 µM | 370,000 tested, 1.1% active | AID 652010;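 active = inhibition above the mean over all tested compounds plus 3 SD, cut at about 3.6% in these data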;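 also: higher inhibition means more luminescence from relief of DAX-1 repression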
hgDAF-12 ag: activates the H. glycines DAF-12 receptor ligand-binding domain | HEK293 GAL4-hgDAF12 UAS-luciferase reporter, agonist luminescence; normalized to butyrate control | activation, % at 6.8 µM | 370,000 tested, 1.8% active;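 active = activation above a cutoff set at the mean of all screened compounds plus 3 SD, cut at about 10% in these data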
Of the large screens only hits and unclear results are named; the others gave an inactive call.

Cc1ccn2cc(-c3ccc(NS(=O)(=O)c4ccccc4)cc3)nc2c1	none
CC(=O)N(C)c1ccc(NS(=O)(=O)c2cc(Cl)ccc2Cl)cc1	none
COc1ccc(-n2c(SCC(=O)c3ccc4ccccc4c3)nnc2-c2ccccc2)cc1	none (no result: DAX1 inh-1)
N#CCCn1cc(/C=C/C(=O)O)c(-c2ccc(F)cc2)n1	DAX1 inh-1 5.4
CC(=O)c1cc(-c2ccc(Oc3ccccc3)cc2)c(=O)n2c1CCC2	none (no result: DAX1 inh-1)
CCn1cc(C(=O)NCCCN2CCC(C)CC2)c(=O)c2cc(S(=O)(=O)N3CCOCC3)ccc21	DAX1 inh-2 3.7
O=C(Nc1ccccn1)c1ccc(S(=O)(=O)N2CCCCC2)cc1	DAX1 inh-2 3.8
O=[N+]([O-])c1ccc(C2=NN(c3ccccc3)C(c3ccco3)C2)cc1 (stereo unspecified)	DAX1 inh-1 6.4
NC(=O)NN=C(C1CC1)C1CC1	DAX1 inh-1 4.9
Cn1c(/C(C#N)=C/c2ccc(O)cc2)nc2ccccc21	ssDAF12 agonist 1.2, DAX1 inh-1 5.5
Cc1ccc(O)c(C(=O)CC(=O)c2cccc(F)c2)c1	none
CCN(CC)C(=S)SCC(=O)Nc1ncc2c(n1)CC(C)(C)CC2=O	none (no result: DAX1 inh-1)
Cc1ccccc1C(=O)Nc1ccnn1C1CCN(Cc2c(C)n(C)c3ccccc23)CC1	hcDAF-12 act 6.1
Cc1cc(C(=O)Nc2nc3ccc(Cl)cc3s2)nn1C	hgDAF-12 ag 10.9 (no result: DAX1 inh-1)
C#CCSc1nnnn1-c1cccc(Cl)c1	DAX1 inh-1 4.3
COC(=O)[C@]12C[C@H](CC(=O)NCCC(C)C)C(=O)N(Cc3cccc4ccccc34)C1=C[C@H](C(C)C)O[C@@H]2C1CC1	none (no result: DAX1 inh-1)
CCCCN1C[C@@H](COCc2ccccc2)Oc2cccc(F)c2S1(=O)=O	none (no result: DAX1 inh-1)
COc1cccc(C(=O)N/N=C(/CCC(=O)O)c2ccccc2)c1	hgDAF-12 ag 12
Cc1cccc(C(=O)Nc2nc3ncccn3c2-c2ccccc2)c1	none (no result: DAX1 inh-1)
CN(Cc1ccccc1)C(=O)c1csc([C@H]2C[C@H](O)[C@@H](CO)O2)n1	none (no result: DAX1 inh-1)
O=C(c1cnn(-c2ccccc2)c1)c1cc(F)ccc1O	none
O=C1CCN(C(=O)CSc2ccc(Cl)cc2)N1	DAX1 inh-1 5.8
O=C(NCc1csc(-c2cccs2)n1)c1ccccc1	none
Cc1nn(-c2ccccc2)c2c1C(c1ccc(O)c(O)c1)N1C(=N2)C(Nc2ccccc2)=Nc2ccccc21 (stereo unspecified)	DAX1 inh-1 4.3
Cc1cc2ncc(-c3ccc(Cl)cc3)cn2n1	DAX1 inh-2 3.7, hgDAF-12 ag 10.7
COc1ccc(S(=O)(=O)CCC(=O)NC2CCCCC2)cc1	none
O=C(c1ccccc1Cl)N1CCC(Oc2cccnc2)CC1	none (no result: DAX1 inh-1)
Clc1cccc(Cc2c(-c3ccccc3)nc3c4ccccc4ccn23)c1	none (no result: DAX1 inh-1)
O=C(NC(=S)Nc1cccnc1Cl)c1ccco1	none
COc1ccc(/C=N/S(=O)(=O)c2cccs2)cc1	ssDAF12 agonist 3.0
COCCn1c(CN2CCN(c3cccc(Cl)c3)CC2)nc2c1c(=O)n(C)c(=O)n2C	none
CC(=O)C1=C(C)NC(SCC(=O)c2ccc(F)cc2)=C(C#N)C1CC(C)C (stereo unspecified)	hgDAF-12 ag 12
Cc1ccc(-c2cc(C(=O)NN=Cc3cccc4ccccc34)[nH]n2)cc1C	hgDAF-12 ag 12.3 (no result: DAX1 inh-1)
O=c1oc2ccccc2n1CCCOc1ccccc1	hgDAF-12 ag 10.7
COc1ccc(N=Cc2c(O)n(-c3cccc(C)n3)c(=O)c3ccccc23)c(OC)c1	DAX1 inh-1 5.2
COc1ccc(CC(=O)Nc2ccc(S(=O)(=O)Nc3cc(C)nc(C)n3)cc2)cc1OC	none
COc1ccccc1Nc1nnc(SCC(=O)c2c(N)n(C3CC3)c(=O)[nH]c2=O)s1	none
Cc1cc(C)c2c(N)c(C(=O)N/N=C/c3ccccc3)sc2n1	DAX1 inh-1 8.7
C[C@@H]1CN([C@H](C)CO)C(=O)CCCn2nncc2CO[C@@H]1CN(C)S(C)(=O)=O	none
Cc1nn(CC(=O)NC2CCCCC2)c(C)c1[N+](=O)[O-]	none
CCOC(=O)N1CCC(NCCNC(=O)c2ccc(F)c(F)c2)CC1	none
CCOc1ccc(NS(=O)(=O)c2ccc(C(=O)NCC3(N(C)C)CCCCC3)cc2)cc1	none
CSc1nnc2c3cc(F)ccc3n(C)c2n1	ssDAF12 agonist 1.0
Cc1cc(C)n2cc(CSc3nnc(N)s3)nc2n1	none
Oc1nc(Nc2ccc(F)cc2)sc1/C=C1\C=Nc2ccccc21	none
CC(OC(=O)c1ccc(O)cc1)C(=O)Nc1nc(-c2ccccc2)cs1 (stereo unspecified)	none
COc1ccc(S(=O)(=O)NCc2cccnc2)cc1NC(=O)c1ccccc1	DAX1 inh-1 5.3
CCOC(=O)CN1C(=O)C(=O)N(Cc2ccccc2F)C1=O	none
CC1NC(=O)c2cc3ccccc3cc2-n2c1nc1cc(Cl)ccc1c2=O (stereo unspecified)	ssDAF12 agonist 1.1
Cc1c(/C(O)=C2\C(=O)C(=O)N(CCN(C)C)C2c2ccccc2)cnn1-c1ccccc1 (stereo unspecified)	none
O=C(Nc1cc(C(F)(F)F)ccc1N1CCOCC1)c1cn2ccccc2n1	DAX1 inh-1 6.6
Cc1ccc(Cl)cc1NC1=C/C(=N\S(=O)(=O)c2cccs2)c2ccccc2C1=O	ssDAF12 agonist 1.0
Cc1ccc(S(=O)(=O)N2CCN(C(=O)COC(=O)COc3ccc(Cl)cc3)CC2)c(C)c1	DAX1 inh-1 4.8
Cc1ccc2nc(SCC(=O)Nc3ccc(F)c([N+](=O)[O-])c3)[nH]c2c1	none
COc1ccc(Cc2c(-c3ccccc3)nc3ccc(Br)cn23)c(C)c1	hgDAF-12 ag 13.1 (no result: DAX1 inh-1)
Clc1ccc(-c2nnc(N3CCCC3)nn2)cc1	DAX1 inh-1 8.8
NC(=O)c1ccccc1NC(=O)CN1CCN(Cc2ccc(Cl)cc2Cl)CC1	none
C=c1[nH]cc(C(C)c2c(C)n(C)c3ccccc23)/c1=C/C (stereo unspecified)	hcDAF-12 act 6.0 (no result: DAX1 inh-1)
O=C(CSc1nc2c(cnn2-c2ccccc2)c(=O)[nH]1)NC1CCS(=O)(=O)C1 (stereo unspecified)	DAX1 inh-1 5.7
O=c1[nH]c(S)c(/C=C2\C=Nc3ccccc32)s1	ssDAF12 agonist 1.2 (no result: DAX1 inh-1)
Cc1noc(C)c1S(=O)(=O)N1CCN(S(=O)(=O)c2ccccc2C#N)CC1	DAX1 inh-1 7.8
Cc1sc2ccccc2c1CNC[C@H]1O[C@@H](n2cnc(C(N)=O)n2)[C@H](O)[C@@H]1O	ssDAF12 agonist 1.0
